Experimental data from the supplement of paper PMC12494721.
Where a name gives a salt, the structure may show the parent alone.

Key:
Conditions in all cases: incubation time: 27 h, anaerobic, 37 °C;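 for the amine columns active = adjusted P below 0.05 in both replicates with a change the same way and a mean fold change under 0.8 or over 1.25; inactive = the rest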
[1] = system: Clostridium sporogenes DSM 1664; experiment: growth (OD595) fold change vs plate DMSO controls (fold change (ratio)); higher = more growth
Procedure, shortened: (§1)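 The 96-well mGAM cultures had been kept anaerobic for 27 h at 37 °C before being shaken and read at 595 nm. Blank subtraction, compound background correction with 20 µM compound solutions in water, and a calibration factor of 5 turned the readings into OD. Growth is given as the fold change versus the median of plate DMSO controls. Fold changes above 1.5 were set to NA, and the values are means of 2 biological replicates.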

Escherichia coli IAI1 [2] = experiment: as above
Procedure, shortened: as §1

[3] = system: Klebsiella aerogenes DSM 30053; experiment: as above
Procedure, shortened: as §1

[4] = system: Ruminococcus gnavus DSM 108212; experiment: as above
Procedure, shortened: as §1

[5] = system: Klebsiella aerogenes DSM 30053; experiment: fold change of Histamine concentration vs plate DMSO controls (fold change (ratio)); higher = more amine produced, active = hit call of the paper (significant change in both replicates, either direction)
Procedure, shortened: (§2)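 Amines were quantified by LC–triple-quadrupole MS in dynamic MRM mode against external calibration curves, with drift correction within each batch. The samples were whole anaerobic mGAM cultures of four gut bacterial strains, grown for 27 h at 37 °C in 80 µL wells and extracted with cold acetonitrile/methanol with 0.1% formic acid, then centrifuged. Values are reported as fold change over DMSO controls on the same plate. The mean of 2 biological replicates is given.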

[6] = system: Clostridium sporogenes DSM 1664; experiment: fold change of Tryptamine concentration vs plate DMSO controls (fold change (ratio)); higher = more amine produced, active = hit call of the paper (significant change in both replicates, either direction)
Procedure, shortened: as §2

[7] = system: Ruminococcus gnavus DSM 108212; experiment: as above
Procedure, shortened: as §2

Escherichia coli IAI1 [8] = experiment: fold change of Putrescine concentration vs plate DMSO controls (fold change (ratio)); higher = more amine produced, active = hit call of the paper (significant change in both replicates, either direction)
Procedure, shortened: as §2

[9] = system: Klebsiella aerogenes DSM 30053; experiment: as above
Procedure, shortened: as §2

Escherichia coli IAI1 [10] = experiment: fold change of Cadaverine concentration vs plate DMSO controls (fold change (ratio)); higher = more amine produced, active = hit call of the paper (significant change in both replicates, either direction)
Procedure, shortened: as §2

[11] = system: Klebsiella aerogenes DSM 30053; experiment: as above
Procedure, shortened: as §2

[12] = system: Ruminococcus gnavus DSM 108212; experiment: fold change of 2-Phenylethylamine concentration vs plate DMSO controls (fold change (ratio)); higher = more amine produced, active = hit call of the paper (significant change in both replicates, either direction)
Procedure, shortened: as §2

Row | Structure (SMILES) | growth [1] | growth (Escherichia coli IAI1 [2]) | growth [3] | growth [4] | fold change of Histamine concentration [5] | fold change of Tryptamine concentration [6] | fold change of Tryptamine concentration [7] | fold change of Putrescine concentration (Escherichia coli IAI1 [8]) | fold change of Putrescine concentration [9] | fold change of Cadaverine concentration (Escherichia coli IAI1 [10]) | fold change of Cadaverine concentration [11] | fold change of 2-Phenylethylamine concentration [12]
1 | S=C([S-])NCCNC(=S)[S-].S=C([S-])NCCNC(=S)[S-].[Mn+2].[Zn+2] (20 µM) | 0.889 | 0.959 | 0.994 | 1.01 | 0.985 (inactive) | 1.14 (inactive) | 1.12 (inactive) | 1.02 (inactive) | 0.852 (inactive) | 0.85 (inactive) | 1.07 (inactive) | 1.21 (inactive)
2 | COc1ccc(NS(=O)(=O)c2ccc(N)cc2)nn1 [Sulfamethoxypyridazine] (20 µM) | 0.883 | 1.01 | 0.983 | 1.01 | 1.06 (inactive) | 1.03 (inactive) | 1.17 (inactive) | 1.02 (inactive) | 1.03 (inactive) | 1.07 (inactive) | 1.1 (inactive) | 1.44 (inactive)
3 | COc1cccc(CCc2ccccc2OCC(CN(C)C)OC(=O)CCC(=O)O)c1 (configuration not stated) [Sarpogrelate hydrochloride] (20 µM) | 1.19 | 0.978 | 1.02 | 0.991 | 0.977 (inactive) | 0.989 (inactive) | 0.97 (inactive) | 1.02 (inactive) | 0.999 (inactive) | 1.03 (inactive) | 0.996 (inactive) | 0.961 (inactive)
4 | COCC1=C(C(=O)OC(C)OC(=O)OC(C)C)N2C(=O)[C@@H](NC(=O)/C(=N\OC)c3csc(N)n3)[C@H]2SC1 (some centres not stated) [Cefpodoxime proxetil] (20 µM) | 1.05 | 1.01 | 1.04 | 1.18 | 1.06 (inactive) | 0.946 (inactive) | 0.622 (inactive) | 0.972 (inactive) | 1.03 (inactive) | 1.43 (active) | 0.986 (inactive) | 0.605 (inactive)
5 | CC1CCc2c(N3CCC(O)CC3)c(F)cc3c(=O)c(C(=O)O)cn1c23 (configuration not stated) [Nadifloxacin] (20 µM) | 0.00717 | 0.0576 | 0.316 | 0.383 | 0.5 (active) | 0.0474 (active) | 0.271 (active) | 0.763 (inactive) | 1.16 (inactive) | 0.267 (active) | 0.982 (inactive) | 0.362 (active)
6 | C[C@H](CC[C@@H](O[C@@H]1O[C@H](CO[C@@H]2O[C@H](CO)[C@@H](O)[C@H](O)[C@H]2O)[C@@H](O)[C@H](O)[C@H]1O[C@@H]1O[C@H](CO)[C@@H](O)[C@H](O)[C@H]1O)C(C)(C)O)[C@H]1CC[C@@]2(C)[C@@H]3CC=C4[C@@H](CC[C@H](O[C@@H]5O[C@H](CO[C@@H]6O[C@H](CO)[C@@H](O)[C@H](O)[C@H]6O)[C@@H](O)[C@H](O)[C@H]5O)C4(C)C)[C@]3(C)[C@H](O)C[C@]12C [Mogroside V] (50 µM) | 0.958 | 0.906 | 1 | 1.22 | 1.03 (inactive) | 1.12 (inactive) | 0.979 (inactive) | 0.939 (inactive) | 1 (inactive) | 1.11 (inactive) | 1.02 (inactive) | 0.964 (inactive)
7 | N/C(=N\C(=O)c1nc(Cl)c(N)nc1N)NCc1ccccc1 [Benzamil hydrochloride] (20 µM) | 0.787 | 0.962 | 0.958 | 0.861 | 0.932 (inactive) | 1.03 (inactive) | 0.961 (inactive) | 0.807 (inactive) | 0.965 (inactive) | 1.48 (inactive) | 0.991 (inactive) | 0.936 (inactive)
8 | OC[C@H]1O[C@H](O[C@H]2O[C@H](CO)[C@@H](O)[C@H](O)[C@H]2O)[C@H](O)[C@@H](O)[C@@H]1O [Trehalose] (50 µM) | 0.902 | 1.07 | 1.03 | 1.06 | 0.94 (inactive) | 1.16 (inactive) | 1.09 (inactive) | 1 (inactive) | 0.901 (inactive) | 0.831 (inactive) | 1.06 (inactive) | 1.15 (inactive)
9 | CCc1oc2ccccc2c1C(=O)c1cc(Br)c(O)c(Br)c1 [Benzbromarone] (20 µM) | 0.813 | 0.959 | 0.986 | 0.873 | 0.958 (inactive) | 0.706 (active) | 0.722 (active) | 0.989 (inactive) | 0.994 (inactive) | 1.04 (inactive) | 0.998 (inactive) | 0.763 (active)
10 | CCCCOc1cc(C(=O)NCCN(CC)CC)c2ccccc2n1 [Dibucaine] (20 µM) | 1.14 | 1.01 | 1.06 | 1.02 | 0.93 (inactive) | 1.02 (inactive) | 1 (inactive) | 0.927 (inactive) | 0.955 (inactive) | 0.961 (inactive) | 1.03 (inactive) | 1.03 (inactive)
11 | CCOc1ccc2ccccc2c1C(=O)N[C@@H]1C(=O)N2[C@@H]1SC(C)(C)[C@@H]2C(=O)O [Nafcillin sodium salt monohydrate] (20 µM) | 0 | 0.973 | 1.01 | 0 | 0.899 (inactive) | 0.0237 (active) | 0.0506 (active) | 0.908 (inactive) | 1.06 (inactive) | 1.02 (inactive) | 1.02 (inactive) | 0.0511 (active)
